PubChem BioAssay (EPA / NIEHS)
Calls of active or inactive are those of the source. How the source made its calls: active means hit-call score of the fitted dose curve at least 0.9, where 1 is the maximum; inactive means score below 0.9.

read-out: Interferon-gamma inducible Protein 10 (IP10), CXCL10 (gene 3627); assay: BSK_hDFCGF_IP10: BioMAP Diversity Plus: hDFCGF Assay for Interferon-gamma inducible Protein 10 (IP10) Biomarker Activity (AID 2283053); conditions: primary human foreskin fibroblasts; actives raise or lower the signal
Description: BSK_hDFCGF is a cell-based, multiplexed-readout assay that uses foreskin fibroblast, a human skin primary cell, with measurements taken at 24 hours after chemical dosing in a 96-well plate.BSK_hDFCGF_IP10 is an assay component measured in the BSK_hDFCGF assay. It measures IP-10 antibody related to regulation of gene expression using ELISA technology.Data from the assay component BSK_hDFCGF_IP10 was analyzed into 1 assay endpoint. This assay endpoint, BSK_hDFCGF_IP10, was analyzed with bidirectional fitting relative to DMSO as the negative control and baseline of activity. Using a type of binding reporter, gain or loss-of-signal activity can be used to understand changes in the signaling as they relate to the gene CXCL10. Furthermore, this assay endpoint can be referred to as a primary readout, because this assay has produced multiple assay endpoints where this one serves a signaling function. To generalize the intended target to other relatable targets, this assay endpoint is annotated to the cytokine intended target family, where the subfamily is chemotactic factor.
The levels of cell surface (or secreted, indicated by the prefix "s") biomarker endpoints were measured by ELISA. Overt cytotoxicity to cells in confluent adherent cultures (all systems other than the BT system) was assessed by measuring total protein levels using sulforhodamine B (SRB) staining in parallel cultures at the time of biomarker measurements, indicated as SRB endpoints. For proliferation assays for adherent cell types, individual cell types are cultured at sub-confluence and relative cell numbers quantified by SRB staining at time points optimized for each system (48 h: 3C and CASM3C systems; 72 h: BT and HDF3CGF systems; 96 h: SAg system). SRB was performed by staining cells with 0.1% SRB after fixation with 10% TCA and reading wells at 560 nm.Viability and proliferation of PBMC (T cells) was quantified by Alamar Blue reduction for the SAg and BT systems. For PBMC viability (referred to as PBMC Cytotoxicity within the assay endpoint names), cells were plated (75,000/well in a 96-well plate) and then chemical samples added for 1 h before addition of activators, SEB and TSST-1 (20 ng/mL final concentration each). Cells were incubated for 90 h. Then, Alamar Blue (20 uL/well) (Invitrogen, Cat DAL1100) was added for 6 h, and the plates were read with a fluorescence microplate reader at 546/580 nm (excitation/emission). For PBMC proliferation, cells were plated and activated as above but incubated for only 16 h prior to addition of Alamar Blue. Plates were read after 6 h.

With `CCCCC(O)(Cn1cncn1)c1ccc(Cl)cc1Cl` (stereo not given) as the molecule, how does the AC50 read?
Its AC50 is 32.9 µM (active).

Which AC50 does the source give for `CCOP(=O)(OCC)Oc1nc(Cl)c(Cl)cc1Cl` here?
The AC50 was 20 µM (active).

With `COC(=O)NC(=S)Nc1ccccc1NC(=S)NC(=O)OC` as the molecule, how does the outcome read?
Its outcome is “inactive”.

How did the AC50 turn out when `C=CCOC(=O)C(C)(C)OC(=O)c1cc(-n2c(=O)cc(C(F)(F)F)n(C)c2=O)ccc1Cl` was run?
Its AC50 is 1.2 µM (active).

For `COP(=S)(OC)SCn1nnc2ccccc2c1=O`, which outcome is on record?
Its outcome is “inactive”.

How did the outcome turn out when `N#CN=C1SCCN1Cc1ccc(Cl)nc1` was run?
The outcome was “inactive”.

`CCNC(=O)NC(=O)C(C#N)=NOC` was tested. Which outcome did it give?
Its outcome is “inactive”.

With `CNC(=O)Oc1cccc2ccccc12` as the molecule, how does the outcome read?
The outcome was “inactive”.

`COc1cc(OC)nc(NC(=O)NS(=O)(=O)c2ncccc2OCC(F)(F)F)n1` was tested. Which outcome did it give?
Its outcome is “inactive”.

`Cc1cc(C)nc(Nc2ccccc2)n1` was tested. Which outcome did it give?
Its outcome is “inactive”.

How did the AC50 turn out when `O=C1C2CC=CCC2C(=O)N1SC(Cl)(Cl)Cl` (stereo not given) was run?
The AC50 was 6.95 µM (active).

With `CCC(C)n1c(=O)[nH]c(C)c(Br)c1=O` (stereo not given) as the molecule, how does the outcome read?
The outcome was “inactive”.

For `CC(C)C1(C)N=C(c2ncccc2C(=O)O)NC1=O` (stereo not given), which outcome is on record?
The outcome was “inactive”.

`COC(=O)c1c(C(F)F)nc(C(F)(F)F)c(C2=NCCS2)c1CC(C)C` was tested. Which AC50 did it give?
Its AC50 is 6.09 µM (active).

How did the outcome turn out when `CC1(C)C(C=C(Cl)Cl)C1C(=O)OC(C#N)c1cccc(Oc2ccccc2)c1` (stereo not given) was run?
The outcome was “inactive”.

Which outcome does the source give for `CO/N=C(/C1=NOCCO1)c1ccccc1Oc1ncnc(Oc2ccccc2Cl)c1F` here?
The outcome was “inactive”.

`CSC(=O)c1c(C(F)F)nc(C(F)(F)F)c(C(=O)SC)c1CC(C)C` was tested. Which AC50 did it give?
Its AC50 is 25.5 µM (active).

For `O=C(Nc1ccccc1-c1ccc(Cl)cc1)c1cccnc1Cl`, which outcome is on record?
The outcome was “inactive”.

For `CCCC(=NOCC)C1=C(O)CC(CC(C)SCC)CC1=O` (stereo not given), which outcome is on record?
The outcome was “inactive”.

With `CN=C=S` as the molecule, how does the AC50 read?
Its AC50 is 16.6 µM (active).

How did the outcome turn out when `O=C(O)c1c(Cl)ccc2cc(Cl)cnc12` was run?
Its outcome is “inactive”.

For `CCOc1nc(C(Cl)(Cl)Cl)ns1`, which outcome is on record?
Its outcome is “inactive”.

How did the AC50 turn out when `CCN(CC)C(=O)C(C)Oc1cccc2ccccc12` (stereo not given) was run?
Its AC50 is 3.97 µM (active).

For `CCOP(=S)(OCC)Oc1nc(Cl)n(C(C)C)n1`, which AC50 is on record?
The AC50 was 26.7 µM (active).

Which outcome does the source give for `Nc1c(Cl)c(Cl)nc(C(=O)O)c1Cl` here?
The outcome was “inactive”.

With `Cc1c(COC(=O)[C@@H]2[C@H](/C=C(\Cl)C(F)(F)F)C2(C)C)cccc1-c1ccccc1` as the molecule, how does the outcome read?
The outcome was “inactive”.

For `CC(C)N1C(=O)N(c2ccccc2)CSC1=NC(C)(C)C`, which AC50 is on record?
Its AC50 is 15.7 µM (active).

How did the outcome turn out when `Nc1c(Cl)c(F)nc(OCC(=O)O)c1Cl` was run?
The outcome was “inactive”.

`CCCCOCN(C(=O)CCl)c1c(CC)cccc1CC` was tested. Which AC50 did it give?
Its AC50 is 24.6 µM (active).

With `CC(C)N1C(=O)c2ccccc2NS1(=O)=O` as the molecule, how does the AC50 read?
Its AC50 is 13.4 µM (active).

For `Clc1nc(Cl)nc(Nc2ccccc2Cl)n1`, which AC50 is on record?
Its AC50 is 32 µM (active).

For `O=c1n(Cl)c(=O)n(Cl)c(=O)n1Cl`, which AC50 is on record?
Its AC50 is 20 µM (active).

With `N#Cc1c(Cl)cccc1Cl` as the molecule, how does the outcome read?
The outcome was “inactive”.

For `Nc1cnn(-c2ccccc2)c(=O)c1Cl`, which outcome is on record?
Its outcome is “inactive”.

With `CC(C)Nc1nc(Cl)nc(NC(C)C)n1` as the molecule, how does the outcome read?
The outcome was “inactive”.

For `COC(=O)NS(=O)(=O)c1ccc(N)cc1`, which outcome is on record?
Its outcome is “inactive”.

Which outcome does the source give for `CC1(C)CON(Cc2ccccc2Cl)C1=O` here?
The outcome was “inactive”.

`Cc1nc(N(C)C)nc(OC(=O)N(C)C)c1C` was tested. Which outcome did it give?
The outcome was “inactive”.

`COCC(C)N(C(=O)CCl)c1c(C)csc1C` (stereo not given) was tested. Which outcome did it give?
The outcome was “inactive”.

Which outcome does the source give for `COc1ccc(-c2ccccc2)cc1NNC(=O)OC(C)C` here?
Its outcome is “inactive”.
